Binding signal data for 1 sequence are collected here from patent US20070207532, “Mutants Of O6-Alkylguanine-Dna Alkyltransferase” (published 2007).

Sequence of AGT mutant of Example 4 (GST fusion) (P16455 whole entry G131K/G132T/M134L/R135S/N157G/S159E, the tested form may be a part): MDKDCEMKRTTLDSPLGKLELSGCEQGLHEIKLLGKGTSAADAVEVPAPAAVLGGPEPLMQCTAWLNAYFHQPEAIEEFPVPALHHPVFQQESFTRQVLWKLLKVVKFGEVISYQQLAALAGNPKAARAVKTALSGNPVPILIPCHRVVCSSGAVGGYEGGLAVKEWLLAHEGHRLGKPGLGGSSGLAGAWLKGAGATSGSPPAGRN

This experiment addresses AGT mutant of Example 4 (GST fusion) (Homo sapiens, UniProt P16455 SEQ:1-207, Gly131Lys, Gly132Thr, Met134Leu, Arg135Ser, Asn157Gly, Ser159Glu). Kind of experiment: competition; reactivity with BG-modified oligonucleotide. As to conditions: tags: N-terminal GST (pGEX-2T); ssDNA; O6-benzylguanine at position 14. As for the experimental part:
Reactivity against DNA-based substrates measured with a BG-Cy3 assay: BG-Cy3 is prepared by reacting the previously described O⁶-(4-aminomethyl-benzyl)guanine (Keppler et al., NatureBiotechnol. 21:86-89, 2003) with the commercially available N-hydroxysuccinimide ester of Cy3, (Cy3-NHS, Amersham). The coupling reaction is performed at ambient temperature in N,N-dimethylformamide in the presence of 1 eq. of triethylamine. The BG-Cy3 conjugate is purified by reversed-phase HPLC on a C18-column by using linear gradients from 0.1% trifluoroacetic acid to acetonitrile. After solvent evaporation BG-Cy3 is dissolved in dimethyl sulfoxide and stored at −20° C. For measuring the reactivity with DNA-based substrates, a reaction mixture containing different concentrations (0 to 5 µM) of oligonucleotide SEQ ID NO:2 (modified in position 14), GST-AGT fusion protein at 0.2 µM and BG-Cy3 at […] in reaction buffer (50 mM HEPES, pH 7.2, 1 mM DTT, […] BSA) is incubated in microtiterplates. Fluorescence of the Cy3 derivative (excitation 519 nm, emission at 572 nm) is measured on a Spectramax Gemini plate reader (Molecular Devices).
GTGGTGGGCAGCTGAGGCGTGG had a binding signal of at least 1000 fold reduced vs PGEG-hAGT.
